# Screening data as filed in PubChem BioAssay.
# Most compounds without a hit are left out; they make up all but 2.4% or so of the library.
# SmPrx2 inh – Schistosoma Mansoni Peroxiredoxins (Prx2); Schistosoma mansoni peroxiredoxin 2 (Prx2); S. mansoni Prx2 activity coupled to TGR/GSH (TGR is thioredoxin glutathione reductase), NADPH fluorescence loss, qHTS; Potency, µM; 65,000 compounds, 0.07% hits; AID 448, 2006
#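 Coupled assay in which S. mansoni TGR passes NADPH reducing equivalents via glutathione to Prx2, which reduces H2O2. Compounds were preincubated 15 min at room temperature with 25 nM TGR/50 nM Prx2 mix. Kinetic NADPH fluorescence loss (ex 365/em 450 nm) was monitored.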
# AmpC det inh – Promiscuous and Specific Inhibitors of AmpC Beta-Lactamase (assay with detergent) | P00811 | 71,000 compounds, 0.09% hits | Potency, µM (highest dose often 28.7 µM), for inactives: at the highest dose activity change, negative = inhibition | AID 584, 2007 | purified AmpC, nitrocefin hydrolysis with detergent; active = well fitted curve in the direction sought with a large enough effect; inconclusive = small, poorly fitted or top-dose-only effect; also: % is scaled to controls: 0 for no effect and ±100 for the full control effect
# Target sequence (P00811 whole entry, looked up): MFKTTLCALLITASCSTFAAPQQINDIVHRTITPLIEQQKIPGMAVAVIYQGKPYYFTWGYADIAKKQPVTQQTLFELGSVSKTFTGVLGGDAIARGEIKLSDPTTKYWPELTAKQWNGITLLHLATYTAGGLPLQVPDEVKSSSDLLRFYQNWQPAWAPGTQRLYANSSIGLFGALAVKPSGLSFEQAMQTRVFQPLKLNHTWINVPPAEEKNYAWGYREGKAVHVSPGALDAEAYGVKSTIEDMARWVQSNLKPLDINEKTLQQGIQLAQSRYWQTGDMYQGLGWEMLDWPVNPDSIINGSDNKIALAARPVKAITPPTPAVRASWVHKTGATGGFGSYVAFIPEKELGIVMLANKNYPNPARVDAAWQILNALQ
#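 E. coli AmpC (5.3 nM) in 20 mM phosphate pH 7.0 with 0.01% Triton X-100, preincubated 15 min RT with compound; nitrocefin (2 uL of 800 uM stock) hydrolysis followed by 480 nm absorbance every 20 s over 4 min.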
# LT uptake inh – qHTS Assay for Anthrax Lethal Toxin Internalization; Potency, µM (highest dose often 40 µM), for the others: at the highest dose activity change, negative = inhibition, most hits filed as inhibitors; 70,000 compounds, 0.67% hits; Cells, anthrax lethal toxin internalization, FRET ratio (460/530); AID 912, 2007; also: % is scaled to controls: 0 for no effect and ±100 for the full control effect; nearly all actives have a fitted effect of over 50% in size
# AmpC inh no det – Promiscuous and Specific Inhibitors of AmpC Beta-Lactamase (assay without detergent). Potency, µM (top dose mostly 28.7 µM), inactives show top-dose activity change, negative = inhibition. AmpC nitrocefin hydrolysis, absorbance 480 nm, no detergent. 71,000 compounds, 1.8% hits. AID 585, 2007. P00811; also: % of control where 0% means no effect
#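 AmpC, 20 mM phosphate pH 7.0; 15 min cpd preinc, RT; start with nitrocefin (800 uM stock); A480 kinetic read, 20 s intervals, 4 min. No-enzyme wells = negative control.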
# An asterisk follows results filed as active; i = inactive; ? = inconclusive; · = not tested or not shown; [ ] = remark or other dose. Unless noted, calls follow the shape of the full dose curve. Potency is read from the fitted curve at half-maximal effect.
SMILES,SmPrx2 inh,AmpC det inh,LT uptake inh,AmpC inh no det
CN(CC(CC(=O)Nc1nncs1)c1ccccc1)S(=O)(=O)c1ccccc1 (stereo not drawn),>57,9.1%,5.2%,3.98µM*[single pt active]
COc1cccc(-n2c(Cc3cc(=O)[nH]c(=O)[nH]3)nnc2SC(C)C)c1,>57,12.5%,5.2%,3.98µM*[single pt active]
C=CCOC(=O)C(C(C)=O)C(NC(=O)OC)c1ccco1 (stereo not drawn),·,·,-5.1%[8 µM],·
COc1cccc(Cn2nnc(C(=O)Nc3cc(C)ccc3OC)c2N)c1,>57,11.4%,-6.7%,3.98µM*[single pt active]
COC(=O)c1cc2sccc2n1CC(=O)N1CCCc2ccccc21,>57,-5.7%,10µM*,14.6%
O=C(C1CC(c2ccc(F)cc2)=NO1)N1CCc2ccccc2C1 (stereo not drawn),>57,11.8%,?,3.98µM*[single pt active]
COc1cccc(C2CC(c3ccccc3C)n3nc(N)nc3N2)c1 (stereo not drawn),>57,9.4%,-6.1%,3.98µM*[single pt active]
Cc1ccc(CCNC(=O)C2CCCN(S(=O)(=O)c3cnc[nH]3)C2)cc1 (stereo not drawn),>57,5.1%,-1.0%,2.2%
Cc1ccc(-c2csc(N)n2)s1,>57,-1.6%,?,?
Cc1ccccc1C(N)=O,·,11.2%,0.3%,-0.9%
OB(O)c1csc2ccccc12,·,·,0.3%,·
Cc1nc2ccc(S(=O)(=O)NCC(=O)N3CCC(N4CCCCC4)CC3)cc2s1,>57,-3.5%,-14.0%,-8.0%
COc1ccc(OCCSc2ncnc3nc[nH]c23)cc1,>57,11.4%,-6.6%,3.98µM*[single pt active]
COc1cccc2cc(C(=O)n3ccc(C)n3)c(=O)oc12,>57,10µM*,-9.4%,10µM*
Nc1nc(-c2ccccc2)cc(-c2ccccc2O)n1,>57,8.6%,10.4%,6.1%
C[C@@]1(C(NC(=O)c2ccc(-c3ccccc3)cc2)c2ccc(Cl)cc2)C[C@H]1C1CCCCC1 (stereo partly drawn),>57,-0.4%,16.2%,-10.7%
COc1cc(-c2nc(-c3cccc(C)c3)no2)cc(OC)c1OC,·,-0.6%,?,68.2%
COc1ccc(C(C)N2CC34C=CC(O3)C(C(=O)OCC(C)C)C4C2=O)cc1 (stereo not drawn),>57,14.8%,-9.0%,3.98µM*[single pt active]
Cn1c(=O)oc2cc(S(=O)(=O)N3CCC(C(=O)N4CCN(c5ccccc5)CC4)CC3)ccc21,>57,12.5%,-3.2%,12.2%
O=C(NCc1ccc2c(c1)OCO2)c1cccc(C(=O)NCc2ccc3c(c2)OCO3)c1,·,0.1%,?,?
COCCNS(=O)(=O)c1ccc(C2CNC(=O)C2)cc1 (stereo not drawn),>57,12.0%,9.8%,3.98µM*[single pt active]
CCOC(=O)C1CCCN(c2c(NCc3ccco3)c(=O)c2=O)C1 (stereo not drawn),>57,13.7%,3.4%,3.98µM*[single pt active]
C=Cc1ccccc1C=C,·,9.1%,-5.9%,-2.5%
CCN(CCCNC(=O)C1CCCN(S(=O)(=O)c2cnc[nH]2)C1)c1ccccc1 (stereo not drawn),>57,7.3%,-7.4%,3.98µM*[single pt active]
CCCS(=O)(=O)N1CCCC(C(=O)NCCCN2CCN(c3ccccc3F)CC2)C1 (stereo not drawn),>57,-3.7%,-0.6%,45.2%
SMILES,SmPrx2 inh,AmpC det inh,LT uptake inh,AmpC inh no det
C#CCCCO/N=C1/C[C@@H](O)[C@@H](O)[C@@H]2[C@@H]3C(=O)N(C4CCCCC4)C(=O)[C@H]3CC[C@@H]12,·,·,13.8%[8 µM],·
COc1ccc2[nH]cc(CCNc3ncncc3-c3ccc(C(=O)N(C)C)cc3)c2c1,>57,3.8%,?,10.7%
Cc1cc(/C=N/n2cnnc2)c(C)n1-c1ccc(OCc2ccc(F)cc2)cc1,>57,-2.8%,12.6µM*,99.4%
O=C(c1ccc(COc2ccc(Cl)cc2)o1)N1CCN(Cc2ccc3c(c2)OCO3)CC1,·,-5.7%,-22.4%,91.4%
Cc1cc(-c2ccccc2)n2ncc(C#N)c2n1,>57,13.1%,-12.8%,3.98µM*[single pt active]
C[C@@H]1Cc2ccccc2N1NC(=O)c1ccc(Cl)c(S(N)=O)c1 (stereo partly drawn),>57,-0.8%[12.8 µM],?,-0.7%[12.8 µM]
